In experiment [1] the target is Cellular tumor antigen p53 (Homo sapiens) (UniProt P04637). Briefly: TOX21_p53_BLA_p2_ratio: Tox21 HCT-116 p53 Agonism Beta-lactamase Assay, Ratio, Phase 2 (AID 2283592). The method in brief:
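Human colon HCT116 cells with an inducible p53 beta-lactamase reporter are exposed to test chemicals for 16 h at 37C. Reporter induction is read as the 460/530 nm emission ratio after CCF4-AM loading, normalized to DMSO.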

For experiment [2] the target is unchanged. Briefly: TOX21_p53_BLA_p3_ratio: Tox21 HCT-116 p53 Agonism Beta-lactamase Assay, Ratio, Phase 3 (AID 2283596). The method in brief:
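HCT116 p53-bla cells (4000/well) given compound in DMSO (217-fold dilution) after 5 h, incubated 16 h at 37C. CCF4-AM substrate 2 h at room temperature; 460/530 nm emission ratio, gain fitted against DMSO.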

For experiment [3] the target is unchanged. Briefly: TOX21_p53_BLA_p5_ratio: Tox21 HCT-116 p53 Agonism Beta-lactamase Assay, Ratio, Phase 5 (AID 2283599). In outline:
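HCT-116 p53-bla cells (4000/well) plated 5 h, dosed with compound (217-fold DMSO dilution) for 16 h at 37 C; CCF4-AM substrate 2 h at room temperature. Activity is the 460/530 nm emission ratio (405 nm excitation), fitted in gain-of-signal direction versus DMSO.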

Experiment [4] shares this target. Briefly: TOX21_p53_BLA_p4_ratio: Tox21 HCT-116 p53 Agonism Beta-lactamase Assay, Ratio, Phase 4 (AID 2283601). The method in brief:
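HCT-116 p53 beta-lactamase reporter cells (4000/well) preincubated 5 h, then compound (217-fold dilution of DMSO stock) for 16 h at 37C. CCF4-AM substrate added 2 h at room temperature; 460/530 nm emission ratio fitted upward versus DMSO.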

The nature of experiment [5]: Tanguay_ZF_120hpf_MORT_legacy: (Legacy) Oregon State University Tanguay Lab 120 Hour Post-fertilization zebrafish Assay for Mortality (AID 2283633). The method in brief: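 Single dechorionated Tropical 5D embryos were held with test chemical (0.64% DMSO final) from 6 to 120 hpf at 28C under foil. Deaths at 24 or 120 hpf were recorded as binary calls, analysed for increase over DMSO controls.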

Experiment [6] can be described thus: Tanguay_ZF_120hpf_YSE_legacy: (Legacy) Oregon State University Tanguay Lab 120 Hour Post-fertilization zebrafish Assay for Yolk Sac Edema (AID 2283634).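 For AC50: actives raise the incidence of yolk sac edema above the DMSO baseline.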 In outline: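 Single dechorionated embryos were held in sealed plates at 28C with test chemical (0.64% DMSO final) from 6 hpf until 120 hpf. Edema of the yolk sac was then recorded as a binary endpoint; non-mortality endpoints were skipped for dead embryos.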

The nature of experiment [7]: TOX21_p53_BLA_p2_viability: Viability Assessment in the Tox21 HCT-116 p53 Agonism Beta-lactamase Assay, Phase 2 (AID 2283591).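 Note: compound exposure lasted 16 h at 37 °C; actives lower the ATP signal meaning cytotoxicity.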 In outline:
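HCT116 p53-bla cells, 4000/well, dosed after 5 h plating (217-fold dilution of DMSO stocks) and incubated 16 h at 37C. Viability taken as cellular ATP by CellTiter-Glo luminescence after 30 min RT; signal loss marks cytotoxicity.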

A short description of experiment [8]: TOX21_p53_BLA_p3_viability: Viability Assessment in the Tox21 HCT-116 p53 Agonism Beta-lactamase Assay, Phase 3 (AID 2283593).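 Note: cells exposed to compound for 16 h before reading.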 In outline:
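HCT116 cells, 4000/well, dosed 5 h after plating by pin transfer (217-fold dilution from DMSO stock) and incubated 16 h at 37C, 5% CO2. Viability read as ATP luminescence with CellTiter-Glo after 30 min at room temperature.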

The nature of experiment [9]: TOX21_p53_BLA_p4_viability: Viability Assessment in the Tox21 HCT-116 p53 Agonism Beta-lactamase Assay, Phase 4 (AID 2283597).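 Note: hits lower the luminescence signal meaning cytotoxicity.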 In outline:
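Luminescent ATP readout (CellTiter-Glo, 30 min, room temperature) in the same wells as the p53 bla ratio. HCT116 cells were treated for 16 h at 37C with DMSO-dissolved compounds.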

The nature of experiment [10]: TOX21_p53_BLA_p5_viability: Viability Assessment in the Tox21 HCT-116 p53 Agonism Beta-lactamase Assay, Phase 5 (AID 2283600). The method in brief: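 Seeded cells (4000/well) settle 5 h before compound addition. Plates then incubate 16 h at 37C, receive FRET substrate for 2 h, and finally CellTiter-Glo, with luminescence measured after a 30 min room-temperature incubation.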

Inconclusive results are not listed. Activity calls are given as the source filed them. Rule for the calls: active = hit-call score of the fitted dose curve at least 0.9, where 1 is the maximum; inconclusive = response in the unintended direction; inactive = score below 0.9.

We go through 27 compounds from PubChem BioAssay (EPA / NIEHS).

As usually defined, the AC50 is the concentration at which the activity in the assay is half-maximal.

Sequence of Cellular tumor antigen p53 (Homo sapiens) (P04637 whole entry, looked up): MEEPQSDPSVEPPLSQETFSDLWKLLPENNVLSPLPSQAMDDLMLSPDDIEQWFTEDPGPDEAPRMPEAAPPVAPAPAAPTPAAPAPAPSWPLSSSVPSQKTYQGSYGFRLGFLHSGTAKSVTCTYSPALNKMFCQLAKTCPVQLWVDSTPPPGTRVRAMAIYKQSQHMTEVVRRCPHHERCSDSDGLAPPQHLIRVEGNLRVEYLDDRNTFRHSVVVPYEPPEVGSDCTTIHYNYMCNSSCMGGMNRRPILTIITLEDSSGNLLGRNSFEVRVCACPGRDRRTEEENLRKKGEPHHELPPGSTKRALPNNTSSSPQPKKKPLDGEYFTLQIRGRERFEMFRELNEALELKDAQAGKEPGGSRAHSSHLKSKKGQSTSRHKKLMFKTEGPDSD

Regarding `Cc1c(-c2cccnc2)c2ccccc2n1CCCCC(=O)O`, the outcome in experiment [1], in experiment [2], in [3], in [4] and in [5] was inactive. Moreover, the AC50 in experiment [6] was 51.2 µM (active).
Regarding `CCOCCOCCOCCO`, the result in experiment [7], in [1], in experiment [2], in experiment [3], in [4] and in experiment [5] was inactive. The result in [6] was inactive.
Regarding `COCCOc1cc2cc(C(=O)NC3CCN(C(C)C)CC3)n(CC(=O)Nc3ccc(Cl)cn3)c2cn1`, the result in experiment [8], in experiment [2], in experiment [9], in [3], in experiment [10] and in experiment [5] was inactive. Also, the result in experiment [6] was inactive.
In the case of `CCn1nc(Cc2ccccc2)cc1C1CCN(C[C@H]2C[C@H](N(C)[C@@H](C(=O)O)C(C)C)C[C@@H]2c2cccc(F)c2)CC1`, the compound was classed as inactive in experiment [7], in experiment [8], in experiment [9], in experiment [3], in experiment [10] and in [5]. For the same compound, in experiment [6], the call was inactive.
As to `CCOC(=O)CC(CC(=O)OCC)(OC(C)=O)C(=O)OCC`, the result in experiment [1], in experiment [8], in experiment [10], in experiment [5] and in [6] was inactive.
`CC(C)=CCCC(C)=CC=O`: the outcome in experiment [1], in experiment [8], in experiment [2], in [9], in [10] and in experiment [4] was inactive. Further, the outcome in experiment [5] and in [6] was inactive.
As to `CC1(C)C(=O)N(Br)C(=O)N1Br`, the outcome in experiment [2], in experiment [9], in experiment [3], in [10], in experiment [4] and in experiment [5] was inactive. The call in [6] was inactive.
Regarding `Cc1ccc(O)cc1`, the outcome in experiment [1], in experiment [2], in experiment [9], in [3], in experiment [10] and in experiment [4] was inactive. In addition, the compound was classed as inactive in experiment [5] and in experiment [6].
In the case of `O=C(O)c1cccc(Oc2ccccc2)c1`, the outcome in experiment [1], in [2], in [9], in experiment [3], in experiment [4] and in experiment [5] was inactive. In addition, the result in experiment [6] was inactive.
For the compound `Clc1nc(Cl)c(Cl)c(Cl)c1Cl`, the call in [7], in experiment [1], in experiment [2], in experiment [9], in experiment [3] and in experiment [10] was inactive. Moreover, the outcome in experiment [4], in [5] and in [6] was inactive.
In the case of `On1ccccc1=S`, the outcome in experiment [1], in [2], in experiment [9], in experiment [3], in experiment [4] and in [5] was inactive. In addition, the concentration at half-maximal activity (AC50) in [6] is 0.0413 µM (active).
Turning to `CC(O)CN(CCN(CC(C)O)CC(C)O)CC(C)O` (stereo unspecified), the result in experiment [7], in experiment [1], in experiment [2], in [9], in experiment [3] and in experiment [10] was inactive. The result in [4], in experiment [5] and in experiment [6] was inactive.
As to `CCNc1ccccc1`, the outcome in experiment [7], in [1], in experiment [2], in [9], in experiment [3] and in experiment [4] was inactive. The compound was classed as inactive in [5] and in experiment [6].
For the compound `CC(C)CCCCCCOC(=O)c1ccc(C(=O)OCCCCCCC(C)C)c(C(=O)OCCCCCCC(C)C)c1`, the outcome in experiment [7], in [8], in [2], in [9], in [3] and in experiment [5] was inactive. The compound was called inactive in experiment [6].
As for `C1=CCCC=CCCC=CCC1`, the call in [7], in [2], in [9], in experiment [3], in experiment [4] and in experiment [5] was inactive. For the same compound, in experiment [6], the outcome was inactive.
`O=C(O)CC(O)C(=O)O` (stereo unspecified): the compound was called inactive in [7], in [1], in experiment [2], in [9], in [3] and in experiment [10]. Also, the result in experiment [4], in experiment [5] and in experiment [6] was inactive.
With `COC(=O)CC(=O)OC`, the compound was called inactive in experiment [7], in experiment [1], in experiment [2], in [9], in experiment [3] and in [10]. Moreover, the outcome in [4], in [5] and in [6] was inactive.
Regarding `CC/C(=C\C(=N/O)C(N)=O)C(C)[N+](=O)[O-]` (stereo unspecified), the result in [7], in experiment [2], in [9], in experiment [3], in experiment [4] and in [5] was inactive. In addition, in [6], the result was inactive.
On to `Cc1ccc(C)c(O)c1`, for which the outcome in experiment [1], in experiment [8], in [2], in [3], in experiment [10] and in experiment [4] was inactive. For the same compound, the result in [5] and in experiment [6] was inactive.
Consider `Cn1c(=O)cc(Oc2ccc(F)cc2F)c2cnc(NCC(C)(C)O)nc21`, for which the compound was called inactive in experiment [7], in [8], in experiment [9] and in experiment [5]. In experiment [6], the AC50 was 15.7 µM (active).
Regarding `COCCOCCOCCOC`, the outcome in experiment [1], in experiment [9], in [3], in [10], in experiment [5] and in [6] was inactive.
`CC(=O)c1ccc2c(c1)[C@H](NC(=O)c1ccc(F)cc1)[C@@H](O)C(C)(C)O2`: the outcome in experiment [7], in [8], in experiment [2], in [9], in experiment [3] and in [10] was inactive. For the same compound, the result in experiment [4], in experiment [5] and in experiment [6] was inactive.
For `CCOCCO`, the compound was classed as inactive in [7], in experiment [1], in [2], in experiment [9], in [3] and in experiment [10]. Moreover, the result in experiment [4], in experiment [5] and in [6] was inactive.
Regarding `C=CC(=C)CCC=C(C)C`, the call in experiment [7], in experiment [1], in [2], in experiment [9], in experiment [3] and in [10] was inactive. Moreover, the outcome in [4], in experiment [5] and in [6] was inactive.
Take `CNCc1ccc(NC(=O)c2c[nH]c3c2C(=O)CCC3)cc1`: the result in [1], in experiment [8], in [9], in [4], in [5] and in experiment [6] was inactive.
With `CCCC(=O)OCC`, the outcome in experiment [1], in experiment [8], in [2], in experiment [5] and in experiment [6] was inactive.
`O=C(O)CCN(C1(C(=O)NO)CCCC1)S(=O)(=O)c1ccc(Oc2ccc(F)cc2)cc1`: the outcome in [1], in [8], in [10], in experiment [5] and in experiment [6] was inactive.
